A number with no mark means an inactive call. The source made the active and inactive calls.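 Rule for the calls, unless noted: active = mean inhibition above 46.68%, the untreated control wells mean plus 3 SD; inactive = the rest.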
Key:
[1] = biological target: Nuclear receptor coactivator 1 (Homo sapiens) (UniProt Q15788); assay: SRC1 coactivator transcriptional activity inhibitors, confirmation, cell-based, luminescence, quadruplicate (AID 588820); conditions: HEK293 GAL4-SRC1 luciferase reporter, at 3.6 µM, stronger effect = higher value;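 note: 0% = DMSO wells and 100% = gossypol 36 µM treated wells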
Sequence of Nuclear receptor coactivator 1 (Homo sapiens) (Q15788 whole entry, looked up, the tested form may be a part): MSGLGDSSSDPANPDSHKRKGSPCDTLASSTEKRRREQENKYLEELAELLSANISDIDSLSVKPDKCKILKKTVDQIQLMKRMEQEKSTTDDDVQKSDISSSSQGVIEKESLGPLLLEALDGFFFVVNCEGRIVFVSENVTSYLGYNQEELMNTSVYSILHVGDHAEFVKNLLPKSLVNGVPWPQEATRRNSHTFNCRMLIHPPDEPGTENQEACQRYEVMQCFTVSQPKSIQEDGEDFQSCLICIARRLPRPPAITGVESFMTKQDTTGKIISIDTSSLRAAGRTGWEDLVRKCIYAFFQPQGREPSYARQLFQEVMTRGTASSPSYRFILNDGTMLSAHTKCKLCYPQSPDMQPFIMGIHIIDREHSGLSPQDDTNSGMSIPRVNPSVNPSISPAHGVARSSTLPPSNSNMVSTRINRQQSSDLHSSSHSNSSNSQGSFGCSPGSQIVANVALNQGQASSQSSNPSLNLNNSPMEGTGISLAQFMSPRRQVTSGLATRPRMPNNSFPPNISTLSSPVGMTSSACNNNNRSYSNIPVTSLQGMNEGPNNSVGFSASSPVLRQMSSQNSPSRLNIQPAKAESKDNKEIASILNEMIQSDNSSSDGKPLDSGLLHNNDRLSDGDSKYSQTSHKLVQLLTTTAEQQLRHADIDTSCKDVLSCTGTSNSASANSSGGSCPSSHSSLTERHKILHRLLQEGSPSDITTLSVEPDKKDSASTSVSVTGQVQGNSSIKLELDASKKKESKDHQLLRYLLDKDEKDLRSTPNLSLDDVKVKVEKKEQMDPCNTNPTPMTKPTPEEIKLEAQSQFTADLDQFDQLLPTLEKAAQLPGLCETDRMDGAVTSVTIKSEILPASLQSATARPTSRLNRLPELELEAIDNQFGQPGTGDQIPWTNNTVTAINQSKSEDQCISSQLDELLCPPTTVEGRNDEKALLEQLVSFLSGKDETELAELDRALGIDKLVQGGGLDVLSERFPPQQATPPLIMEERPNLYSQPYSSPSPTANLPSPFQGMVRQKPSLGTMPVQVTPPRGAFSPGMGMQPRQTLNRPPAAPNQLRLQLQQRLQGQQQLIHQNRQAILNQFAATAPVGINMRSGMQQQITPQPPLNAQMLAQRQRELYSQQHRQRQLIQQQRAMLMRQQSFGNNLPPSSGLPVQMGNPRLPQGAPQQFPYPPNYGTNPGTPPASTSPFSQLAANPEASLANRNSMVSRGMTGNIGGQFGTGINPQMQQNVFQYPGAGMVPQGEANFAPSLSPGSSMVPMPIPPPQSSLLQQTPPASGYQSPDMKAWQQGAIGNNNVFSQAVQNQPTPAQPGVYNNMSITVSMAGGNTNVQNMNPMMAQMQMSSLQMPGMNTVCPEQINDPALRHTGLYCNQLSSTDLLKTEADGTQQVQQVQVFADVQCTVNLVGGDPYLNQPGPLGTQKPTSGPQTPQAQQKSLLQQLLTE

[2] = VP16 transactivation inhibitors, counter-screen for SRC1 inhibitor project, cell-based, luminescence, high throughput (AID 588824; in the data active = inhibition above about 25%); conditions: cell-based VP16 transactivation luciferase luminescence; at 3.6 µM; stronger effect = higher value

Compound | inhibition [1] | inhibition [2]
COc1cccc(NC(=O)CN(C)CC(=O)Nc2ccc(C)c([N+](=O)[O-])c2)c1 | 28% | 27.2% (active)
Cc1cc[n+](CC(=O)Nc2cccc(C)c2)cc1 | -8.15% | 1.99%
CCOC(=O)CSc1cc(-c2ccccc2)nc2ncnn12 | 17.9% | 4.7%
C/C(=N\NC(=O)Cc1ccc(Cl)cc1)c1ccccn1 | -28.3% | 23.3%
O=C(Nc1ccn(Cc2c(F)c(F)c(F)c(F)c2F)n1)c1ccc(COc2ccccc2Cl)cc1 | 3.66% | 8.16%
COc1ccc(-n2c(NNC(C)=O)nc3sc4c(c3c2=O)CCCC4)cc1 | 23.4% | 31.6% (active)
COc1cccc(C=NNC(=O)c2ccncc2)c1O | 7.89% | 10.7%
Cc1ccc(CNc2nc(-c3cccs3)nc3ccccc23)cc1 | -2.3% | 14.8%
CN1CCN(c2ccc(CNS(=O)(=O)c3ccc(F)cc3Cl)cc2)CC1 | -2.89% | -5.39%
O=[N+]([O-])c1ccc(C[n+]2cccc3c4ccccc4ccc32)cc1 | 3.12% | 34.3% (active)
Cc1nc2ccccc2c(N)c1C(=O)/C=C/c1ccccc1 | 28.7% | 31.6% (active)
COc1cccc(N2CC(NS(=O)(=O)c3cccnc3)CC2=O)c1 (stereo unspecified) | -40.7% | -8.11%
CN1CCN(c2ccccc2/C=C2/C(=O)Nc3ccccc32)CC1 | -7.17% | 10.8%
COc1cccc(CNC(=O)C2CCCN(S(C)(=O)=O)C2)c1 (stereo unspecified) | -0.5% | 8.47%
COc1ccc2sc3c(=O)[nH]c4ccccc4c3c2c1 | 55% (active) | 41.4% (active)
O=C(NCC[C@@H]1C[C@@H]2C=C[C@H]1C2)c1cc(COc2ccc(F)cc2F)on1 | -4.95% | 1.83%
COc1ccc(Oc2nc3c(c(=O)n(C)c(=O)n3C)n2C)cc1 | 24.8% | 16.6%
CC1Sc2n(c3ccccc3[n+]2C)N=C1c1ccccc1 (stereo unspecified) | -6.75% | 11.7%
